Experimental data from PubChem BioAssay (Tox21).
Records with an inconclusive call do not appear. Entries that show only a call come without a potency. Activity calls are given as the source filed them. Calls follow the shape of the dose curve; as a rule, active = well fitted cell-killing curve with a large enough effect in the repeat runs; inconclusive = weak or mixed curves, or effect the other way; inactive = flat fitted curve, though single readings scatter.

Test: qHTS assay to identify small molecule agonists of the constitutive androstane receptor (CAR) signaling pathway - cell viability counter screen (AID 1224836); also: nearly all actives have a fitted effect of over 45% in size
Settings: HepG2-CYP2B6-hCAR viability, CellTiter-Fluor, 23 h, PK11195 added to every well; series mostly up to 92.4 µM
Source text: U.S. Tox21 Program National Center for Advancing Translational Sciences [NCATS] NIH Chemical Genomics Center [NCGC] U.S. Environmental Protection Agency [EPA] National Institutes of Environmental Health Sciences [NIEHS] National Toxicology Program [NTP] U.S. Food and Drug Administration [FDA] Tox21 Assay Overview: The constitutive androstane receptor (CAR) is a nuclear receptor which regulates multiple drug metabolizing enzymes (DMEs) and transporters. Activating CAR will generally increase the transcription and subsequent translation of CYP2B6 and CYP3A4. These two DMEs represent about 50% of the drug metabolizing potential in the body. […] Recently, there have also been studies performed indicating CARs role in energy metabolism and cancer therapy. Therefore, inducing CARs activity could have a potential effect on diabetes and cancer. Identifying environmental toxins and compounds which modulate CAR, through the use of the Tox21 10K compound collection, will be an important step in determining the toxicity and potential therapeutic effects these factors will have on the human body. To differentiate true CAR agonists from cytotoxic substances, the assay is multiplexed with a cell viability assay.
Tox21 Assay Protocol Summary: A double-stable (hCAR and CYP2B6-2.2kb) transfected cell line, derived from human hepatoma (HepG2) cells, was utilized for the duration of the quantitative high-throughput screens. The HepG2-CYP2B6-hCAR cells were dispensed at 2500 cells/4 uL/well in 1536-well white solid bottom plates using a Multidrop Combi. After the assay plates were incubated at 37 C/5% CO2 for 4 hrs, 23 nL of compounds at 15 concentrations (from 5-48 columns) or positive control (from 1 to 4 columns) were transferred to the assay plates using a Pintool station. One uL of PK11195 (final concentration = 0.75 uM) was added, using a Flying Reagent Dispenser, inside each well. After a 23 hr incubation period at 37 C/5% CO2, 1 uL of CellTiter-Fluor reagent was added into each well of the assay plates using a Flying Reagent Dispenser. The fluorescence intensity in the plates was then measured using a ViewLux plate reader.
Potency is read from the fitted curve at half-maximal effect.

Row | Structure (SMILES) | Potency
1 | CC(=O)c1cc2c(cc1C)C(C)(C)C(C)CC2(C)C (stereo not given) | inactive
2 | C[C@@H]1CC[C@H]2[C@@H](C)C(=O)O[C@@H]3O[C@@]4(C)CC[C@@H]1[C@]32OO4 | inactive
3 | O=Cc1ccc2c(c1)OCO2 | inactive
4 | O=S(=O)(Cl)c1ccccc1 | inactive
5 | COC(=O)c1cncn1C(C)c1ccccc1 (stereo not given) | inactive
6 | CCC(C)(NC(=O)c1cc(Cl)c(C)c(Cl)c1)C(=O)CCl (stereo not given) | 61.5 µM (active)
7 | C=CC(=O)NCNC(=O)C=C | inactive
8 | N#Cc1ccc(Cl)cc1 | inactive
9 | CN(C)c1ccc(N(C)C)cc1 | inactive
10 | ClC=C(Cl)Cl | inactive
11 | CCCCNP(N)(N)=S | inactive
12 | CCC(Br)(CC)C(=O)NC(N)=O | inactive
13 | CCCC(=O)Cl | inactive
14 | COc1nn(CSP(=S)(OC)OC)c(=O)s1 | inactive
15 | Clc1ccc(C(OCCN2CCCCC2)c2ccccc2)cc1 (stereo not given) | inactive
16 | CC(=O)[C@H]1CC[C@H]2[C@@H]3CC[C@H]4C[C@](C)(O)CC[C@]4(C)[C@H]3CC[C@]12C | inactive
17 | CCOC(=O)CBr | inactive
18 | Brc1ccc(Oc2ccccc2)cc1 | inactive
19 | C=C(C#N)CCC#N | inactive
20 | Cc1c(F)c(F)c(COC(=O)C2C(/C=C(\Cl)C(F)(F)F)C2(C)C)c(F)c1F (stereo not given) | inactive

Row | Structure (SMILES) | Potency
21 | O=C(O)C(F)(F)C(F)(F)C(F)(F)C(F)(F)C(F)(F)C(F)(F)C(F)(F)C(F)(F)C(F)(F)C(F)(F)F | inactive
22 | C=CCCl | inactive
23 | BrCC(Br)C1CCC(Br)C(Br)C1 (stereo not given) | inactive
24 | c1cc2ccc3cccc4ccc(c1)c2c34 | inactive
25 | Cc1ccccc1C(=O)Nc1cccc(OC(C)C)c1 | inactive
26 | CC(Cl)C(C)Cl (stereo not given) | inactive
27 | CC1(C)CCC(Cc2ccc(Cl)cc2)C1(O)Cn1cncn1 (stereo not given) | inactive
28 | COC(N)=O | inactive
29 | O=C1CN=C(c2ccccc2)c2cc(Cl)ccc2N1CC1CC1 | inactive
30 | CC(C)(C)c1cc([N+](=O)[O-])cc([N+](=O)[O-])c1O | 13.6 µM (active)
31 | O=C(O)c1ccccc1C(=O)Nc1cccc2ccccc12 | inactive
32 | NS(=O)(=O)C(F)(F)C(F)(F)C(F)(F)C(F)(F)C(F)(F)C(F)(F)C(F)(F)C(F)(F)F | inactive
33 | CC(=O)CCC(C)=O | inactive
34 | CN1[C@@H]2CC[C@H]1CC(OC(=O)c1cc(Cl)cc(Cl)c1)C2 (stereo not given in full) | inactive
35 | C=CC(=O)OC | inactive
36 | CCO[C@H]1O[C@@H]2OC3(C)CC[C@H]4[C@H](C)CC[C@@H]([C@H]1C)[C@@]24OO3 | inactive
37 | CCCCN(N=O)C(=N)N[N+](=O)[O-] | inactive
38 | CC(C)(OO)c1ccccc1 | inactive
39 | Clc1cccc(SC2CCNCC2)n1 | inactive
40 | CN1C(=O)NC(=O)C(C)(C2=CCCCC2)C1=O (stereo not given) | inactive
